Source: PubChem BioAssay (EPA / NIEHS)
Several values for one entry are separate records, joined by “and”; a condition that tells them apart may be missing. Identical values can stand only once. Some compounds were tested as several samples or in several runs, with calls that do not always agree. Activity calls are given as the source filed them. The calls were made as follows: active = hit-call score of the fitted dose curve at least 0.9, where 1 is the maximum; inactive = score below 0.9.

Columns and labels:
[1] = read-out: Cyclin D2 (CCND2), CCND2 (gene 894); assay: LTEA_HepaRG_CCND2: Life Technologies and Expression Analysis (LTEA) Assay for Cyclin D2 (CCND2) using HepaRG (AID 2283449); conditions: mRNA level, 48 h; actives raise or lower the signal;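 also: CCND2 transcript measured by TaqMan qRT-PCR and normalised to three housekeeping genes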
How it was run: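 In this HepaRG study, an eight-point concentration series (max 100 uM, 0.5% DMSO) is applied for 48 h. CCND2 mRNA change is derived by qRT-PCR normalised to ACTB, GAPDH and POLR2A.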

[2] = read-out: Cyclin Dependent Kinase Inhibitor 1A (CDKN1A), CDKN1A (gene 1026); assay: LTEA_HepaRG_CDKN1A: Life Technologies and Expression Analysis (LTEA) Assay for Cyclin Dependent Kinase Inhibitor 1A (CDKN1A) using HepaRG (AID 2283450); conditions: mRNA level, 48 h; actives raise or lower the signal
How it was run: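 Cryopreserved HepaRG cells were plated and cultured 48 h, then switched to serum-free induction medium. Chemicals (eight half-log concentrations, top 100 uM, 0.5% DMSO) were applied for 48 h. Lysates underwent qRT-PCR for CDKN1A with housekeeping normalization.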

[3] = read-out: Cyclin D1 (CCND1), CCND1 (gene 595); assay: LTEA_HepaRG_CCND1: Life Technologies and Expression Analysis (LTEA) Assay for Cyclin D1 (CCND1) using HepaRG (AID 2283451); conditions: mRNA level, 48 h; actives raise or lower the signal;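 as to AC50: TaqMan qRT-PCR transcript level normalised to ACTB GAPDH and POLR2A housekeeping genes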
How it was run: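 Human liver HepaRG line; 48 h dosing, 8 conc. ≤100 uM, 0.5% DMSO; TaqMan qRT-PCR mRNA, 3 housekeeping genes; bidirectional curve fit vs DMSO.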

[4] = read-out: catalase (CAT), CAT (gene 847); assay: LTEA_HepaRG_CAT: Life Technologies and Expression Analysis (LTEA) Assay for catalase (CAT) using HepaRG (AID 2283452); conditions: mRNA level, 48 h; actives raise or lower the signal;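 as to AC50: TaqMan qRT-PCR signal normalized to ACTB GAPDH and POLR2A housekeeping genes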
How it was run: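 Differentiated HepaRG cells in serum-free induction medium were dosed 48 h in duplicate, eight half-log concentrations from 100 uM in 0.5% DMSO. Transcript measured by TaqMan qRT-PCR, normalised to ACTB/GAPDH/POLR2A, fitted bidirectionally against DMSO.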

[5] = read-out: flavin-containing dimethylaniline monooxygenases 3 (FMO3), FMO3 (gene 2328); assay: LTEA_HepaRG_FMO3: Life Technologies and Expression Analysis (LTEA) Assay for flavin-containing dimethylaniline monooxygenases 3 (FMO3) using HepaRG (AID 2283453); conditions: mRNA level, 48 h; actives raise or lower the signal;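 as to AC50: FMO3 transcript by TaqMan qRT-PCR normalized to ACTB GAPDH and POLR2A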
How it was run: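 Eight-point concentration-response in serum-free HepaRG cultures (top 100 uM, 0.5% DMSO, 48 h). Read-out: FMO3 mRNA level normalized to three endogenous control genes, fitted bidirectionally versus vehicle.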

[6] = read-out: Cytochrome P450 (CYP1A1), CYP1A1 (gene 1543); assay: LTEA_HepaRG_CYP1A1: Life Technologies and Expression Analysis (LTEA) Assay for Cytochrome P450 (CYP1A1) using HepaRG (AID 2283454); conditions: mRNA level, 48 h; actives raise or lower the signal
How it was run: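 Induction of CYP1A1 mRNA in a human hepatic cell line was measured 48 h after dosing, with 1 mM phenobarbital as induction positive control and 0.5% DMSO vehicle as baseline for bidirectional curve fitting.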

[7] = read-out: CFLAR gene, CFLAR (gene 8837); assay: LTEA_HepaRG_CFLAR: Life Technologies and Expression Analysis (LTEA) Assay for CFLAR gene using HepaRG (AID 2283455); conditions: mRNA level, 48 h; actives raise or lower the signal
How it was run: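 Gain- or loss-of-signal changes in CFLAR transcript were fitted bidirectionally relative to 0.5% DMSO. Cells (HepaRG, duplicate wells) were dosed for 48 h across eight half-log concentrations topping at 100 uM; quantitation by TaqMan qRT-PCR.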

[8] = read-out: Forkhead box O1 (FOXO1), FOXO1 (gene 2308); assay: LTEA_HepaRG_FOXO1: Life Technologies and Expression Analysis (LTEA) Assay for Forkhead box O1 (FOXO1) using HepaRG (AID 2283456); conditions: mRNA level, 48 h; actives raise or lower the signal
How it was run: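 Using one lot of HepaRG hepatic cells kept in 0.5% DMSO, the team applied test chemicals in duplicate, half-log dilutions from 100 uM, for 48 h. Expression, normalised to ACTB/GAPDH/POLR2A, was compared with vehicle in either direction.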

[9] = read-out: growth arrest and DNA damage 45 (GADD45A), GADD45A (gene 1647); assay: LTEA_HepaRG_GADD45A: Life Technologies and Expression Analysis (LTEA) Assay for growth arrest and DNA damage 45 (GADD45A) using HepaRG (AID 2283458); conditions: mRNA level, 48 h; actives raise or lower the signal
How it was run: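 HepaRG, 48 h exposure, 8 conc. (top 100 uM, half-log steps), 0.5% DMSO vehicle, duplicates. Read-out: qRT-PCR mRNA level, housekeeping-normalized (ACTB/GAPDH/POLR2A). Curves fit bidirectionally vs DMSO baseline.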

[10] = read-out: Forkhead box O3 (FOXO3), FOXO3 (gene 2309); assay: LTEA_HepaRG_FOXO3: Life Technologies and Expression Analysis (LTEA) Assay for Forkhead box O3 (FOXO3) using HepaRG (AID 2283459); conditions: mRNA level, 48 h; actives raise or lower the signal
How it was run: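 Gene-expression endpoint: FOXO3 transcript level by qRT-PCR in HepaRG cultures treated 48 h with chemicals up to 100 uM (half-log, 0.5% DMSO vehicle).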

[11] = read-out: ABC Transporter (ABCB1), ABCB1 (gene 5243); assay: LTEA_HepaRG_ABCB1: Life Technologies and Expression Analysis (LTEA) Assay for ABC Transporter (ABCB1) using HepaRG (AID 2283460); conditions: mRNA level, 48 h; actives raise or lower the signal
How it was run: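 Human liver HepaRG line treated 48 h with up to 100 uM compound (eight half-log points, 0.5% DMSO); ABCB1 mRNA change fitted bidirectionally against DMSO controls.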

[12] = read-out: growth arrest and DNA damage 45 (GADD45B), GADD45B (gene 4616); assay: LTEA_HepaRG_GADD45B: Life Technologies and Expression Analysis (LTEA) Assay for growth arrest and DNA damage 45 (GADD45B) using HepaRG (AID 2283461); conditions: mRNA level, 48 h; actives raise or lower the signal
How it was run: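 Values are bidirectional concentration-response fits against 0.5% DMSO controls. Underlying data: qRT-PCR mRNA levels in human HepaRG liver cells treated 48 h in serum-free induction medium, eight concentrations topping at 100 uM.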

[13] = read-out: ABC Transporter (ABCC3), ABCC3 (gene 8714); assay: LTEA_HepaRG_ABCC3: Life Technologies and Expression Analysis (LTEA) Assay for ABC Transporter (ABCC3) using HepaRG (AID 2283462); conditions: mRNA level, 48 h; actives raise or lower the signal
How it was run: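 Differentiated HepaRG liver cells receive test chemicals at eight concentrations (max 100 uM) for 48 h. Expression of ABCC3 is quantified by qRT-PCR against ACTB, GAPDH and POLR2A, and activity is fitted in both directions against the DMSO control.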

[14] = read-out: ABC Transporter (ABCB11), ABCB11 (gene 8647); assay: LTEA_HepaRG_ABCB11: Life Technologies and Expression Analysis (LTEA) Assay for ABC Transporter (ABCB11) using HepaRG (AID 2283463); conditions: mRNA level, 48 h; actives raise or lower the signal
How it was run: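 Using HepaRG cultures held in 0.5% DMSO, chemicals were tested at half-log dilutions from 100 uM for 48 h. Induction or suppression of ABCB11 mRNA, normalized to ACTB, GAPDH and POLR2A, was fitted bidirectionally against vehicle.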

[15] = read-out: ABC Transporter (ABCC2), ABCC2 (gene 1244); assay: LTEA_HepaRG_ABCC2: Life Technologies and Expression Analysis (LTEA) Assay for ABC Transporter (ABCC2) using HepaRG (AID 2283464); conditions: mRNA level, 48 h; actives raise or lower the signal
How it was run: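 Gene expression of ABCC2 was determined by qRT-PCR in HepaRG cells exposed 48 h to chemicals (highest 100 uM, half-log dilutions). Activity was fitted in both directions relative to 0.5% DMSO vehicle.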

[16] = read-out: Broad substrate specificity ATP-binding cassette transporter ABCG2 (Homo sapiens) (UniProt Q9UNQ0); assay: LTEA_HepaRG_ABCG2: Life Technologies and Expression Analysis (LTEA) Assay for ABC Transporter (ABCG2) using HepaRG (AID 2283465); conditions: mRNA level, 48 h; actives raise or lower the signal
How it was run: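 Gene expression of ABCG2 in HepaRG liver cells is quantified by qRT-PCR following 48 h exposure across an eight-point series topping at 100 uM. Values come from bidirectional fitting relative to DMSO vehicle.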

[17] = read-out: ATP-citrate lyase (ACLY), ACLY (gene 47); assay: LTEA_HepaRG_ACLY: Life Technologies and Expression Analysis (LTEA) Assay for ATP-citrate lyase (ACLY) using HepaRG (AID 2283466); conditions: mRNA level, 48 h; actives raise or lower the signal
How it was run: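 ACLY expression changes in human HepaRG liver cells are quantified by qRT-PCR after 48 h exposure to test chemicals (maximum 100 uM, half-log steps). Values are fitted in both directions relative to 0.5% DMSO vehicle.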

[18] = read-out: Peroxisomal acyl-coenzyme A oxidase 1 (ACOX1) gene, ACOX1 (gene 51); assay: LTEA_HepaRG_ACOX1: Life Technologies and Expression Analysis (LTEA) Assay for Peroxisomal acyl-coenzyme A oxidase 1 (ACOX1) gene using HepaRG (AID 2283467); conditions: mRNA level, 48 h; actives raise or lower the signal
How it was run: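 Human HepaRG hepatic cultures, 48 h treatment with test chemicals up to 100 uM. ACOX1 expression read by qRT-PCR relative to 0.5% DMSO vehicle.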

[19] = read-out: Alkaline Phosphatase, Placental (ALPP) gene, ALPP (gene 250); assay: LTEA_HepaRG_ALPP: Life Technologies and Expression Analysis (LTEA) Assay for Alkaline Phosphatase, Placental (ALPP) gene using HepaRG (AID 2283468); conditions: mRNA level, 48 h; actives raise or lower the signal
How it was run: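 Expression of ALPP was quantified by qRT-PCR against three housekeeping genes in human HepaRG cultures treated for 48 h with an eight-point concentration series up to 100 uM. Activity in either direction was fitted relative to 0.5% DMSO.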

[20] = CEETOX_H295R_TESTO: CeeTox H295R High-throughput Steroidogenesis Assay for Testosterone (TESTO) (AID 2283457); conditions: actives raise or lower the signal
How it was run: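 Testosterone synthesis is assessed in human adrenocortical H295R cells after 48 h of chemical exposure, using HPLC-MS/MS of extracted medium. Activity is fitted in both directions against DMSO control.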

Measured: AC50

Broad substrate specificity ATP-binding cassette transporter ABCG2 (Homo sapiens), sequence (Q9UNQ0 whole entry, looked up): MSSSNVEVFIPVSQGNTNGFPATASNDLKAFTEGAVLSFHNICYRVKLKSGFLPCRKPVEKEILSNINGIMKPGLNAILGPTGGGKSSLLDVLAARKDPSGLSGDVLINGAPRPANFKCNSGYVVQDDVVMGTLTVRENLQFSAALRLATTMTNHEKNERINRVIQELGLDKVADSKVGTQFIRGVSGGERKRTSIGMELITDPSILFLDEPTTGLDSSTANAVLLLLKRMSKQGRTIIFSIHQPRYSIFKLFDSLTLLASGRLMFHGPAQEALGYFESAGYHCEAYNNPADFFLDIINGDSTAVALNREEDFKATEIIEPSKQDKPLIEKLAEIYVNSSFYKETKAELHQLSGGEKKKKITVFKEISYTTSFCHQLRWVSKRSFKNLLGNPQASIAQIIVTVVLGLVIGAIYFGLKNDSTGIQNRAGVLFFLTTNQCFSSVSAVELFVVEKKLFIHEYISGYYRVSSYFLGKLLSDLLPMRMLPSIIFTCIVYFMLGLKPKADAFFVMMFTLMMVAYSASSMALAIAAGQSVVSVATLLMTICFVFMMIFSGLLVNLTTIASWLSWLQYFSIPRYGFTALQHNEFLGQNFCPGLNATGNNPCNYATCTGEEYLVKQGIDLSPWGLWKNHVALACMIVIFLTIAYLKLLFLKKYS

C#C[C@]1(O)CC[C@H]2[C@@H]3CCc4cc(O)ccc4[C@H]3CC[C@@]21C
not listed: [20]
inactive: all other assays above

CC/C(=C(\c1ccccc1)c1ccc(OCCN(C)C)cc1)c1ccccc1
active: [3] 28.1 µM and 38.6 µM | [4] 51.7 µM | [5] 27.9 µM and 33.7 µM | [6] 26.8 µM and 68.3 µM | [7] 64.9 µM and 93.4 µM | [8] 69.8 µM | [10] 66.8 µM | [11] 76.5 µM and 77.8 µM | [12] 79.1 µM and 16.7 µM | [13] 11.2 µM and 23 µM | [14] 26.4 µM and 25.1 µM | [15] 82.5 µM and 93.4 µM | [18] 45.8 µM | [19] 21.5 µM and 23.7 µM
inactive: [1] | [2] | [4] | [8] | [9] | [10] | [16] | [17] | [18]

C[C@]12CC[C@@H]3c4ccc(O)cc4CC[C@H]3[C@@H]1CC[C@@H]2O
active: [2] 80.3 µM | [6] 66.1 µM | [11] 6.57 µM | [14] 50 µM | [15] 41.2 µM | [16] 3.03 µM
not listed: [20]
inactive: all other assays above

CC(C)(C)c1cccc(O)c1
inactive: [20]

CCCCOCCOCCO
active: [6] 50 µM
not listed: [20]
inactive: all other assays above

CC(=N[Si](C)(C)C)O[Si](C)(C)C
inactive: [20]

O=C(c1ccc(OCCN2CCCCC2)cc1)c1c(-c2ccc(O)cc2)sc2cc(O)ccc12
inactive: [1] | [2] | [6] | [9] | [10] | [16] | [17] | [19]
active: [3] 96.1 µM | [4] 50 µM | [5] 72.3 µM | [7] 65.4 µM | [8] 86 µM | [11] 72.7 µM | [12] 92.8 µM | [13] 50 µM | [14] 7.18 µM | [15] 84.8 µM | [18] 68.6 µM

COC(=O)c1ccc(C(=O)OC)cc1
active: [6] 65.1 µM
not listed: [20]
inactive: all other assays above

C=C(C)C(N)=O
active: [6] 50 µM
not listed: [20]
inactive: all other assays above

OCCCO
inactive: [20]

CC=CC(=O)C1=C(C)C=CCC1(C)C
inactive: [20]
